Screening results from PubChem BioAssay.
Most compounds without a hit are left out; they make up all but 19% or so of the library.
HT1080 IDH1KD tx: kills HT-1080 cells with IDH1 knockdown; Potency, µM (series often up to 46.1 µM), inactives show at the top dose activity, negative = toxicity, most hits filed as cytotoxic; AID 686971; 2% of 360,000 active; HT-1080 IDH1 knockdown viability, ATP luminescence, 48 h;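 also: potency is read from the fitted curve at half-maximal effect; 0% = DMSO wells and -100% = cell-free medium wells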
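% activity derives from luminescence (CellTiter-Glo), normalised to DMSO and no-cell wells. HT-1080-IDH1KD cells, 750/well, had 48 h compound exposure at 37 °C.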
DT40 TDP1 CPT: growth inhibition of DT40 Tdp1-/-;hTDP1 cells with camptothecin (screen for TDP1 inhibitors). chicken DT40 Tdp1-/-;hTDP1 cells + 20 nM CPT, ATP luminescence, 48 h. Potency, µM (doses to about 46.2 µM), without a hit: at the top dose activity change, negative = growth inhibition, hits mostly inhibitors. 12% of 420,000 active; also: potency is read from the fitted curve at half-maximal effect; nearly all actives have a fitted effect of over 55% in size
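Chicken DT40 Tdp1-/- cells stably complemented with human TDP1 were seeded at 400 cells/well in medium containing 20 nM camptothecin, exposed to pin-transferred compounds, and grown at 37 °C for at least 48 hr. Viability was read as ATP luminescence.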
TDP1 cell noCPT: qHTS for Inhibitors of human tyrosyl-DNA phosphodiesterase 1 (TDP1): qHTS in cells in absence of CPT; DT40 Tdp1-/- hTDP1 cells, no CPT, ATP luminescence, 48 h; Potency, µM (top dose mostly 46.2 µM), for the others: top-dose activity change, negative = growth inhibition, hits mostly inhibitors; 15% of 420,000 active; AID 686978, 2013; also: potency is read from the fitted curve at half-maximal effect; nearly all actives have a fitted effect of over 55% in size
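Chicken DT40 Tdp1-/- cells complemented with human TDP1, screened without camptothecin (DMSO vehicle only), 400 cells/well. Compounds pin-transferred, cells incubated at 37 °C for at least 48 hr. Growth read as ATP-dependent luminescence (CellTiter-Glo, 30 min at RT).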
IL-1B inflam inh: blocks inflammasome-driven IL-1 beta release | THP-1 LPS/ATP IL-1B secretion, AlphaLISA, 16 h; active compounds read low | activity change, % at 57.5 µM | 4.7% of 360,000 active; in the data active = activity change below about -50%; inconclusive = mostly about -30% to -49%
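THP-1 cells pretreated 1 hr with compounds (up to 57.5 uM final), then stimulated with LPS (250 ng/mL final) plus ATP (1.25 mM final); secreted IL-1B measured by AlphaLISA after 16 hr, decreased signal indicating inhibition.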
HT1080NT lethal: kills 2HG-producing HT-1080-NT fibrosarcoma cells. HT-1080-NT fibrosarcoma viability, CellTiter-Glo ATP luminescence, 48 h. Potency, µM (top dose mostly 46.1 µM), for inactives: at the highest dose activity, negative = less viability, actives largely listed as cytotoxic. 1.6% of 360,000 active. AID 686970;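 also: NT is the 2HG producing partner of a matched IDH1 knockdown line; potency is read from the fitted curve at half-maximal effect; 0% = DMSO-treated cells and -100% = media-only wells without cells; nearly all actives have a fitted effect of over 55% in size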
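750 cells/well, RPMI + 5% FBS; 2 h settle, compound pin-transfer, 48 h at 37 degrees C. CellTiter-Glo 10 min RT, luminescence. Normalized to DMSO and media-only wells.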
ELG1 DNA repair: inhibitors of ELG1-dependent DNA repair in HEK293T cells; 2.3% of 330,000 active; Potency, µM (titrated, usually from 46.1 µM), without a hit: at the top dose activity change, negative = inhibition, usual class: inhibitors; HEK293T ELG1-luciferase reporter, luminescence, 16 h; DNA damage induced by 5-fluorouridine; also: potency is read from the fitted curve at half-maximal effect; nearly all actives have a fitted effect of over 55% in size
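HEK293T cells expressing luciferase-tagged ELG1 (2,000/well) received 5-Fluorouridine plus compound or DMSO for 16 hr at 37 °C. Luciferase was read by ONE-Glo luminescence after 30 min at room temperature.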
The depositor's hits bear a star; ? = inconclusive; / = not tested or not shown. Unless noted, calls follow the shape of the dose curve; as a rule, active = well fitted curve in the direction sought with a large enough effect; inconclusive = small, poorly fitted or top-dose-only effect, or another doubt; inactive = no such curve, though single readings can be large; an effect the other way counts as inactive or inconclusive. Unless noted, % is scaled to controls: 0 for no effect and ±100 for the full control effect.

SMILES	HT1080 IDH1KD tx	DT40 TDP1 CPT	TDP1 cell noCPT	IL-1B inflam inh	HT1080NT lethal	ELG1 DNA repair
CCCn1c2ccccc2c2cnn(CC(=O)N(C)c3ccc(F)cc3)c(=O)c21	/	18.4µM*	18.4µM*	/	/	/
Nc1ccc(Oc2ncccn2)cc1	0.0%	?	23.1µM*	2.4	-0.2%	-14.5%
Cc1cccc(C)c1NC(=O)CN(C)C(=O)C1CCN(c2ncnc3sc(C)c(C)c23)CC1	-10.7%	?	?	-5.9	-12.4%	?
CCN=C1S/C(=C/c2ccc(-c3ccc(F)cc3)o2)C(=O)N1CC	?	-27.6%	?	-14.3	?	-2.0%
CC(=O)c1ccc(NC(=O)CSc2ccc(-c3sc(C)nc3C)nn2)cc1	-26.0%	13µM*	?	-3.8	-9.7%	18.3µM*
Cc1cccc(OCCC(=O)Nc2ccc(C)c(S(=O)(=O)N3CCOCC3)c2)c1	-15.5%	?	?	-15.4	0.9%	?
CNC(=S)N(CCc1cccc(C)c1)Cc1cc2cc(OC)c(OC)cc2[nH]c1=O	7.5%	-1.8%	?	4.5	-1.9%	13µM*
CCn1c(=O)c(CCC(=O)NCCN2CCOCC2)c(C)c2c(C)nn(-c3cccc(C)c3)c21	-0.6%	?	16.4µM*	-4.8	-0.5%	5.3%
COc1cc2c(cc1OC)-c1cc(Nc3cccc(C)c3)nc(=O)n1CC2	13.4%	?	-13.6%	?	9.2%	?
COc1cc(/C=C(/C#N)c2ccccc2F)ccc1OCc1ccccc1	0.5%	16.4µM*	18.4µM*	-20.2	8.6%	6.4%
COc1ccc(CN(Cc2nc3ccccc3c(=O)[nH]2)C(=O)NC2CCCCC2)cc1	-8.9%	-16.1%	-20.8%	-58.0*	-10.5%	?
c1ccc(C(=C2CCCO2)c2ccccc2)cc1	-0.2%	-6.9%	-6.4%	11.1	9.2%	/
O=C(O)c1ccc2c(c1)C(=O)N(c1ccc(OCc3ccccc3)cc1)C2=O	-6.8%	-8.6%	-6.8%	0.0	-4.5%	7.0%
CCc1nc2ccc(C(=O)NCCCN3CCCC3=O)cn2c1N(C)C(=O)c1cccc(OC)c1	20.6%	1.7%	-6.0%	-20.8	19.0%	/
O=C(c1cccc(S(=O)(=O)N2CCc3ccccc32)c1)N1CCN(c2ccccc2)CC1	?	?	29.1µM*	?	13µM*	-0.5%
Cc1cccc(NC(=O)NCC(c2cccnc2)N2CCOCC2)c1 (stereo not drawn)	20.7%	-16.6%	-11.6%	9.7	5.0%	-6.9%
CCNc1ncc2nc(C)c(=O)n(Cc3cccc(OC)c3)c2n1	/	-1.6%	?	/	/	/
Cc1cccc(-c2noc(CN(C)S(=O)(=O)c3cc(Cl)ccc3Cl)n2)c1	-9.1%	-28.4%	-29.1%	39.2	-14.0%	0.5%
COc1cccc(Cl)c1NC(=O)N1CCN(c2ccnc3cc(Cl)ccc23)CC1	-6.3%	?	23.1µM*	-1.2	0.5%	?
O=S(=O)(NCC(c1ccco1)N1CCCCC1)c1ccccc1C(F)(F)F (stereo not drawn)	-1.5%	?	?	0.0	-1.3%	-5.3%
Cc1sc2ncnc(N3CCC(C(=O)NNC(=O)c4ccccc4Cl)CC3)c2c1C	-2.2%	14.6µM*	20.6µM*	-14.0	5.4%	?
COC(=O)c1ccc(-c2ccc(F)cc2)nc1C	25.1%	-14.7%	-3.5%	-5.8	26.6%	?
COC(=O)[C@@H]1C[C@H]2CC[C@H](O)C[C@H]2N1Cc1ccc(-c2ccccc2)cc1	5.5%	-13.5%	?	0.4	4.0%	3.5%
O=C(Cn1nc(Cc2cccnc2)c2ccccc2c1=O)Nc1ccc(F)c(Cl)c1	/	-7.9%	16.4µM*	/	/	/
